Source: PMC5540273 (PLoS ONE, 2017)

Tested on: T1, YSK4
T1 construct: gene MAP3K19
Conditions: concentration: 1 μM, replicates: in singlicate; n = 1
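Note: KINOMEscan kinase panel screen.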

SMILES	%Inh [%]
O=C(Nc1cccc(-c2nn3ccccc3c2-c2ccnc(Nc3cccc(F)c3)n2)c1)c1c(F)ccc(F)c1Cl [GSK357952]	0
c1ccc(-c2cnc3nccnn23)cc1 [AH20685]	0
CN(c1ccc(NC(=O)Nc2cc(C(F)(F)F)ccc2F)cc1)c1ccnc(Nc2ccc(S(N)(=O)=O)cc2)n1 [GW809893]	99.1
O=C(Nc1n[nH]c2cc(-c3ccoc3)ccc12)C1CC1 [SB-738481]	89
C[C@@H]1CC[C@@H](C(=O)Nc2ccccc2)CN1c1cc(-c2ccc3c(N)n[nH]c3c2)nc(N)n1 [GSK2286062]	29
O=C(Nc1cccc(-c2nn3ncccc3c2-c2ccnc(Nc3ccccc3)n2)c1)c1c(F)cccc1F [GSK198271]	18
COc1cccc(NC(=O)NC2CCN(c3ccnc(Nc4cc(OC)c(OC)c(OC)c4)n3)C2)c1 (centres unmarked) [GSK1379763]	31
CN1CCN(CCCNc2nccc(-c3c(-c4ccc(F)cc4)nn4cc(C(F)(F)F)ccc34)n2)CC1 [GW621581]	9
Nc1n[nH]c2cnc(-c3ccccc3)cc12 [SB-642124]	95.9
Cc1occc1-c1ncc(OC[C@@H](N)Cc2c[nH]c3ccccc23)cc1-c1ccc2[nH]nc(C)c2c1.O=C(O)C(F)(F)F [GSK682037]	99.5
Cl.NC(=O)c1cccc(Nc2nccc(Nc3ccc(Oc4c(Cl)cccc4Cl)c(Cl)c3)n2)c1 [GW659009]	3
CCCCc1nn2ncccc2c1-c1ccnc(Nc2ccc(N3CCN(C)CC3)cc2)n1 [GW684941]	57
CCc1ccc(-c2ccc3c(c2)-c2c(cnn2C)S(=O)(=O)N3C)cc1	7
c1ccc(-c2n[nH]cc2Nc2ccnc3ccccc23)nc1 [GW694077]	99.1
c1ccc(Oc2ccc(Nc3ccnc4cc(-c5ccc(CNCCN6CCOCC6)o5)ccc34)cc2)nc1 [GW567145]	35
Cn1cc(-c2[nH]c3cc(NC(=O)[C@H](N)C4CCCCC4)cc4c3c2C=NNC4=O)cn1	100

SMILES	%Inh [%]
FC(F)(F)c1ccc(/C=C/c2cncnc2Nc2ccc3[nH]c(Cc4ccccc4)nc3c2)cc1 [GW709199]	73
COc1cc2c(cc1OCCN1CCNCC1)ncc1c3ccc(C#N)cc3[nH]c21	87
CC(=O)N1CCN(c2ccc(Nc3nccc(-c4sc(C(C)C)nc4-c4cccc(NS(=O)(=O)c5cccc(Cl)c5)c4)n3)cn2)CC1 [GSK1660437]	9
Cc1ccc(F)c(C(=O)Nc2cccc(-c3nn4ccccc4c3-c3ccnc(Nc4cccc(F)c4)n3)c2)c1F [GSK361061]	0
Cc1cccc(NC(=O)Nc2ccc(Oc3ncnc4ccn(C)c34)cc2)c1	97.1
COc1cc(Nc2nccc(N3CCC(NC(=O)Nc4cccc(C(C)=O)c4)C3)n2)cc(OC)c1OC (centres unmarked) [GSK1379753]	75
C[C@@H](Oc1cc(-n2cnc3cc(-c4ccnc(NCCS(C)(=O)=O)c4)ccc32)sc1C(N)=O)c1ccccc1Cl [GSK907232]	96.7
COC(=O)Nc1nc2cc(Oc3ccc(NC(=O)Nc4cc(C(F)(F)F)ccc4F)cn3)ccc2[nH]1.Cl.Cl [GW681170]	87
Nc1ncnc2c1nc(-c1ccccc1)n2-c1ccccc1 [SKF-97293]	54
NCCCC(NC(=O)c1cc(Br)c(-c2ccnc3[nH]ccc23)s1)c1ccccc1.O=C(O)C(F)(F)F.O=C(O)C(F)(F)F (centres unmarked) [GSK1287544]	95.2
CSc1cccc2c(-c3ccncn3)c(-c3ccc(F)cc3)nn12 [GW514786]	0
CC(C)c1nc(-c2cccc(NS(=O)(=O)c3c(F)cccc3F)c2F)c(-c2ccnc(Nc3ccc(N4CCOCC4)nc3)n2)s1 [GSK2008607]	85
Cc1cccc(Nc2nc(N[C@H]3CCNC3)ncc2C(N)=O)c1.Cl [GSK2197149]	90
Nc1ncc(-c2ccc3nccc(-c4ccncc4)c3c2)cc1S(=O)(=O)N1CCOCC1 [GSK1627798]	88
COc1ccc(CNC(=O)NC2CCN(c3ccnc(Nc4ccc(F)cc4)n3)CC2)cc1 [GSK1379788]	14
O=C(Nc1n[nH]c2nc(-c3ccc(O)cc3)ccc12)C1CC1 [SB-710363]	92.2
